# Screening data: PubChem, several laboratories
# Compounds with a hit are over-represented: about 1.1% of the library has one in this group of screens.
# IDE cell activ: IDE (human) activation, cell-based. P14735. HEK cells, FAbeta-B cleavage, fluorescence polarization; 0% vehicle, 100% cell-free pure enzyme wells. activation, % at 5.96 µM. 340,000 tested, 0.073% active;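 active means activation above the mean of all tested compounds plus 3 SD, set per screening campaign, cut at about 17% in these data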
# LANA-H2A inh: blocks KSHV LANA binding to histone H2A/H2B; 320,000 tested, 0.6% active; cell-free LANA-H2A/H2B peptide, fluorescence polarization; AID 2629; inhibition, % (no concentration beside the values); in the data active means inhibition mostly above about 10%, no sharp cut-off; inactive means mostly below about 6.7%
# HDAC3 inh: human HDAC3 inhibition. O15379. recombinant HDAC3, fluorogenic peptide/trypsin coupled, fluorescence. inhibition, % at 8.3 µM. 320,000 tested, 0.15% active. AID 2718; in the data active means inhibition above about 26%, passing the limit was not always enough; inconclusive means no clear call, values can overlap the other calls
# IDE inh: inhibitors of human insulin-degrading enzyme in cells; P14735; HEK cells, FAbetaB cleavage, fluorescence polarization; inhibition, % at 5.59 µM; 320,000 tested, 0.41% active; AID 434962;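 active means percent inhibition above the average of all tested compounds plus 3 SD, set per screening campaign, cut at about 16% in these data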;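 further: IDE supplied by intact live HEK cells; FP after avidin binding of uncleaved biotin substrate so inhibition keeps polarization high; 0% = DMSO wells and 100% = 60 µM reference IDE inhibitor Ii1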
# The depositor's hits bear a star; ? = inconclusive; . = not tested or not shown; + = active, no number; ! = not confirmed by another sample.
SMILES,IDE cell activ,LANA-H2A inh,HDAC3 inh,IDE inh
Cc1cc2c(Nc3cccc(O)c3)ncnc2s1,-0.9,-8.6,2.3,0.3
Cc1ccc(NC(=O)CSc2nnc(CSc3nc(C)cc(C)n3)n2Cc2ccco2)c(C)c1,-0.9,2.1,0.9,3.0
COC(=O)C(/C=N/OCc1ccc([N+](=O)[O-])cc1)NC(=O)c1ccccc1 (stereo not drawn),-6.2,6.7,43.7*,-0.8
CCOc1c(C)cnc2c1c(=O)n(Cc1cccc(Cl)c1)c(=O)n2C,2.5,-6.1,1.6,0.0
COC(=O)C(C(C)C)N1CCc2c(C)nc3c(C#N)cnn3c21 (stereo not drawn),1.5,59.9*,6.1,-4.9
Cc1cc(/C=C(\C#N)C(=O)OCC(=O)Nc2ccc(OC(F)F)cc2)c(C)n1CC(C)C,-7.0,-2.2,-1.9,8.2
COC(=O)C1=C(C)N(c2ccccc2)C(=S)NC1c1ccccc1C(F)(F)F (stereo not drawn),1.1,1.8,3.7,-0.8
CCCCc1ccc(/C=C2\C(=O)c3ccccc3C(O)=C2C(=O)OCC)cc1,.,-4.5,3.9,0.3
O=S(=O)(c1cccc(-c2cn3ccccc3n2)c1)N1CCCCC1,2.3,18.2*,6.4,0.9
O=C(CSc1nnc2ccccn12)NC(=O)c1ccccc1Cl,5.3,1.4,-9.0,-6.7
CC(=O)Nc1ccc(N(C(=O)c2ccco2)C(C(=O)NC2CCCCC2)c2ccccc2)cc1 (stereo not drawn),-7.0,10.0*,-5.3,6.7
O=C(Nc1ccnn1C1CCN(C(=O)c2cccc(C(F)(F)F)c2)CC1)C1CC1,3.3,16.5*,1.6,.
O=C(CN(C(=O)CNC(=O)c1ccco1)c1ccc(F)cc1)NC1CCCCC1,4.6,1.2,0.7,-5.9
CCc1ccccc1NC(=S)N(Cc1ccc(OC)cc1)CC1CCC(C(=O)O)CC1 (stereo not drawn),1.4,-1.5,-1.8,2.6
COc1ccc(-c2nn(CCC#N)cc2C(=O)Nc2cccc(C(=O)O)c2)cc1OC,1.1,-0.9,-4.4,.
N/C(=N\N=C\c1ccc(O)c(O)c1)c1nonc1N,3.0,17.8*,8.1,-1.6
CC(=O)NCCSCCNC(C)=O,-3.7,-1.4,3.0,-2.2
Cc1cc(NC(=O)CN2C(=O)CC(c3ccco3)Sc3ccccc32)no1 (stereo not drawn),1.7,-3.3,41.1*,4.6
CC(C)C[C@@H](C(=O)N[C@@H](C(=O)O)c1ccccc1)N1C(=O)N2CCc3c([nH]c4ccccc34)[C@@]2(C)C1=O,4.4,-7.8,2.1,-1.4
O=c1c2ccccc2sn1-c1cc(S(=O)(=O)N2CCOCC2)ccc1N1CCCC1,-36.0,2.2,26.9*,51.3*
O=C(NCC1(c2ccccc2)CCCC1)C(=O)N1CCOCC1,4.8,-1.1,-2.3,0.9
CC(C)C[C@H](NC(=O)c1nc[nH]c1C(=O)NCCCCCN)C(=O)OCc1ccccc1,-4.8,-4.4,0.6,0.5
Cc1ccc2sc(N(CCCN(C)C)C(=O)c3ccc(Br)s3)nc2c1C,17.9*,0.3,13.3,2.0
Cc1cccnc1NC(=O)NC(=O)c1ccc(C(C)(C)C)s1,9.9,-1.5,0.0,-1.4
O=C(OCC(=O)N1CCC(Cc2ccccc2)CC1)c1cncc(Br)c1,0.5,-1.4,1.1,0.4
SMILES,IDE cell activ,LANA-H2A inh,HDAC3 inh,IDE inh
Cc1noc(C)c1NC(=O)N(C)C[C@H]1Oc2ccc(NS(=O)(=O)c3cccs3)cc2C(=O)N([C@H](C)CO)C[C@@H]1C,-0.5,1.4,-0.4,1.8
O=C(Nc1ccccc1C(=O)Nc1ccccc1)c1ccccc1F,5.7,-3.3,4.4,-0.5
CCOCC(=O)Nc1cc([N+](=O)[O-])ccc1OC,-2.3,22.4*,2.1,-4.2
CCN(CC)CCNC(=O)C(=O)Nc1cc2c3c(c1)CCC(=O)N3CCC2,-2.2,0.9*,0.7,2.7
CCCCNC(=O)C(=O)Nc1cc2c3c(c1)CCC(=O)N3CCC2,7.5,-5.0,0.9,3.4
NCCCCc1cn(CC(=O)N2CCNCC2)nn1,-2.0,1.3,0.7,2.4
Cc1ccc([C@@H]2CC=C(C(=O)O)CN2S(=O)(=O)c2ccc(C)cc2)cc1,-0.5,3.7,3.1,1.6
CCS(=O)(=O)CCn1c([N+](=O)[O-])cnc1C,5.2,10.8*,14.8,-0.7
CC(=O)N1CC[n+]2c(-c3ccc(Cl)cc3Cl)csc21,-6.4,6.2,-2.6,16.7*
Cn1c(N)c(C(=O)CSc2nc(N)cc(=O)[nH]2)c(=O)n(C)c1=O,-6.1,1.5,3.6,2.6
CCn1ncc(C2=NOC(C(=O)NCc3ccc(Cl)cc3)C2)c1C (stereo not drawn),-2.1,58.1*,-2.8,5.9
CCC(C)NCCOc1ccc(C(C)(C)c2ccccc2)cc1 (stereo not drawn),11.3,13.6*,1.3,-0.6
CN(C(=O)COc1ccc(Cl)cc1Br)C1CCCCC1,4.4,53.0*,7.2,1.1
NS(=O)(=O)c1ccc(CCNC(=O)CNC(=O)c2ccc(Br)o2)cc1,4.1,23.4*,-1.1,-3.4
O=C(c1cccc(C(F)(F)F)c1)N1CCOC12CCN(c1ncc(C(F)(F)F)cc1Cl)CC2,5.9,4.0,?,4.3
CCOC(=O)c1ccccc1NC(=O)COC(=O)CN1C(=O)C2CC=CCC2C1=O (stereo not drawn),-0.9,161.7*,-0.7,-0.1
CN(C)CCCN1c2ccccc2Sc2ccc(Cl)cc21,-3.0,2.8*!,4.1,3.7
O=C(c1ccco1)N1CCN(c2cc(=O)n(-c3ccc(Cl)cc3)c(=O)[nH]2)CC1,4.0,18.6*,-0.5,5.0
O=C(Nc1cccs1)Nc1ccccc1Br,-1.0,-0.9,1.4,-5.1
COc1ccc([C@H]2CC(=O)C=C(c3cccc4c3Oc3ccccc3S4)C2)cc1OC,-3.8,-1.7,-1.7,1.2
Cc1ccc(C(=O)CSc2nc3cccnc3n2C)cc1,-5.0,-5.8,?,4.7
C=CCC[C@@H](Cc1ccc(F)cc1)C(=O)OC[C@@H](Cc1c[nH]c2ccccc12)NC(=O)[C@@H](CC=C)CC(=O)NCCO,0.8,.,.,0.2
CCN(CC)CCCCCCCCOC(=O)c1cc(OC)c(OC)c(OC)c1,-3.0,5.1,-1.8,3.7
CCN(CC)S(=O)(=O)c1cccc(NC(=O)CCSc2ccc(Cl)cc2)c1,-3.7,0.4,16.0,5.5
Cc1ccc(NC(=O)Nc2ccc(F)cc2F)c(OC(F)F)c1,6.8,102.5*,7.0,2.1
SMILES,IDE cell activ,LANA-H2A inh,HDAC3 inh,IDE inh
Fc1cccc(F)c1-n1c(CN2CCCC2)csc1=S,-2.1,32.9*,-4.4,-1.7
Cc1ccc(OCC(=O)NNC(=O)C2CCN(c3ncnc4sc(C)c(C)c34)CC2)cc1,-8.9,1.0,2.9,12.5
CC(C)=CCc1c2c(c(O)c3c(=O)c4c(oc13)-c1cc(O)c(O)cc1OC4C=C(C)C)C=CC(C)(C)O2 (stereo not drawn),.,0.6,1.1,-0.3
CC1(C)Cc2c(cnn2-c2ccccc2)-c2c1c1ccccc1n2CC(O)CBr (stereo not drawn),1.8,-4.3,-5.3,3.9
CCOC(=O)C1(NC(=O)C2(N3C(=O)c4ccccc4C3=O)CCCC2)CCCC1,1.8,.,.,.
CCCCNC(=O)c1ccc(SCC(=O)N(CC)CC)c([N+](=O)[O-])c1,4.5,78.9*,-0.4,4.5
CC1CC(C)(C)CC2(C1)NC(=O)N(CC(=O)N1CCN(Cc3ccc(C#N)cc3)CC1)C2=O (stereo not drawn),3.8,.,.,.
Cc1nnc(SCC(=O)NC2CCCC(C)C2C)n1N (stereo not drawn),2.1,1.3,4.7,0.1
C[C@H]1[C@H](c2ccccc2)C[C@@H](C(=O)O)C1(C)C,-2.0,1.2,14.7,-0.5
CN(C)c1ccc(C(=O)n2nnc3ccccc32)cc1,7.4,0.1,90.6*,1.9
Cc1ccc(NC(=O)CS(=O)(=O)c2cn(CC(=O)N3CCOCC3)c3ccccc23)cc1,4.5,18.4*,-7.2,5.3
